Rows were chosen to be rich in hits. Some 3% of all compounds tested hit in one or more screens of this group.
SENP7 block: SENP7 protease inhibition. Q9BQF6. recombinant SENP7, Z-RLRGG-aminoluciferin luminescence, 40 min. inhibition, % at 5 µM. 330,000 tested, 1.5% active;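 active = inhibition above about 50% at the single test dose, limit read from the data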
Target sequence (Q9BQF6 706-1050 limits assumed): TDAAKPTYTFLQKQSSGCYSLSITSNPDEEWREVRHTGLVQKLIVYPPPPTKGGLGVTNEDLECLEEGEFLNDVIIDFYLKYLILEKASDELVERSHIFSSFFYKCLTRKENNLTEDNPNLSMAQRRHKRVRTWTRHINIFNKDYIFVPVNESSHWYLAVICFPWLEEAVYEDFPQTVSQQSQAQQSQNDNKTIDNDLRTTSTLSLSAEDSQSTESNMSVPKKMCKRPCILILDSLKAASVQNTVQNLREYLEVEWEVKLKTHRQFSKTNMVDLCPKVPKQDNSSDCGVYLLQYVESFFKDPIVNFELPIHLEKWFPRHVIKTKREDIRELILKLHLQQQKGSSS
PPC-1+TRAIL kill: PPC-1 cancer cell killing with TRAIL present | PPC-1 cells + TRAIL, ATPLite viability luminescence | 220,000 tested, 0.41% active | cell killing (% activity), % at 4 µM or 5 µM;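 active = cell killing above 50% in the first pass at 4 µM, then a duplicate retest at 5 µM averaging 50% or more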
TRAIL sens C8: sensitizes caspase-8 expressing cells to TRAIL. NB7+C8 cells + TRAIL, ATPlite viability luminescence. inhibition (viability loss, TRAIL sensitization), % at 10 µM. 360,000 tested, 1% active. AID 624354;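 active = compounds causing at least 50% loss of cell viability in the single-dose screen, relative to plate controls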
SENP8 block-1: blocks the human protease SENP8; purified SENP8, Z-RLRGG-aminoluciferin cleavage, luminescence; 330,000 tested, 1.2% active; inhibition, % at 10 µM; Q96LD8; in the data active = inhibition above about 50%
SENP8 block-2: blocks human SENP8 cleavage of Nedd8 substrate. inhibition, % at 20 µM. recombinant SENP8, Nedd8 substrate fluorescence. 360,000 tested, 0.64% active. Q96LD8; in the data active = inhibition mostly above about 40%, no sharp cut-off; inactive = mostly below about 27%
SENP6 block: inhibitors of human SENP6 protease | Recombinant SENP6 catalytic domain, aminoluciferin luminescence | inhibition, % at 10 µM | 330,000 tested, 1.8% active | AID 2599;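 active = inhibition above about 50% at the single tested dose, limit read from the data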
SENP8 confirm: human SENP8 inhibition, confirmed. shares compounds with SENP7 block. Recombinant SENP8, Z-RLRGG-aminoluciferin luminescence, 60 min. inhibition, % at 12.5 µM. 6,200 tested, 40% active. AID 488912;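 active = mean inhibition across replicates above about 50%, limit read from the data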
SENP6 conf: confirmation of human SENP6 protease inhibitors; recombinant SENP6, Z-RLRGG-aminoluciferin luminescence; AID 488915; shares compounds with SENP7 block; 6,200 tested, 58% active; inhibition, % at 12.5 µM
SENP7 conf: confirmation of human SENP7 protease inhibitors | shares compounds with SENP7 block | recombinant SENP7, Z-RLRGG-aminoluciferin luminescence, 40 min | inhibition, % at 12.5 µM | 6,200 tested, 69% active
Casp3 select: selectivity test for SENP inhibitors: human caspase-3 inhibition. shares compounds with SENP7 block. purified caspase-3, Z-DEVD-aminoluciferin luminescence, 60 min. inhibition, % at 12.5 µM. 6,200 tested, 60% active. AID 488918;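 active = mean inhibition above about 50%, limit read from the data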
Target sequence (P42574 28-227 limits assumed): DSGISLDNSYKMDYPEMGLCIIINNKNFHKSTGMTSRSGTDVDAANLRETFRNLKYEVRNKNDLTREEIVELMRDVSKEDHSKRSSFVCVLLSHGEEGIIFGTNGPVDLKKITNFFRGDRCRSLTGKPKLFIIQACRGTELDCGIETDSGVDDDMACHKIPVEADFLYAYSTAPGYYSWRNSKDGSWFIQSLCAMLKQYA
SENP luc ctr: counter-screen for SENP inhibitors: luminescence interference | AID 488919 | 6,200 tested, 39% active | shares compounds with SENP7 block | inhibition, % at 12.5 µM | Pre-incubated SENP8/Z-RLRGG-aminoluciferin, luciferase luminescence interference;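 active = mean inhibition above about 50% when retested at one dose, limit read from the data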
Hits are given with their value; n = inactive; x = no result shown.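 Rule for the calls, unless noted: active = mean inhibition above about 50% in the one-dose retest (limit read from the data); inactive = the rest.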

SMILES | SENP7 block | PPC-1+TRAIL kill | TRAIL sens C8 | SENP8 block-1 | SENP8 block-2 | SENP6 block | SENP8 confirm | SENP6 conf | SENP7 conf | Casp3 select | SENP luc ctr
CN(C)CCNC(=S)Nc1ccc(Br)cc1 | n | n | n | n | n | n | x | x | x | x | x
COc1cc(C(=O)Nc2ccc3nc4n(c(=O)c3c2)CCCC4)ccc1Br | n | x | n | n | n | n | x | x | x | x | x
Cc1cc(=O)oc2cc(OCC(=O)Nc3nccs3)ccc12 | n | x | n | n | n | n | x | x | x | x | x
CCN(CC)c1ccc2nc3ccccc3[n+](CC)c2c1 | n | x | n | n | n | n | x | x | x | x | x
c1ccc(NC2=Nc3ccccc3CS2)cc1 | 77.6 | n | n | 51.5 | n | 81.9 | n | 63.4 | 89.5 | 68.6 | n
O=c1[nH]c(-c2ccccc2)ncc1Oc1ccccc1 | n | x | n | n | n | n | x | x | x | x | x
N#Cc1ccc(C(=O)Nc2cc(C3CC3)nn2-c2ccccc2)cc1 | n | x | n | n | n | n | x | x | x | x | x
Cc1cc(N(C)C)ccc1N=Nc1ccc(N)cc1 | n | x | n | n | n | n | x | x | x | x | x
COc1ccc(C(=O)Nc2nc3ccccc3s2)c(OC)c1 | 101 | x | 92 | 98 | n | 97 | 88 | 100 | 103 | 98 | n
N#Cc1ccsc1NC(=O)COc1ccc(-c2nnco2)cc1 | 71 | n | n | 70 | n | 87 | n | 66 | 93 | 87 | n
COc1ccc(S(=O)(=O)Nc2cc(SCC(=O)O)c(O)c3ccccc23)cc1 | n | x | n | 51 | n | 76 | n | 59 | n | n | n
CC(NC(=O)COC(=O)c1ccc[nH]c1=O)c1ccccc1 (stereo not drawn) | n | x | n | n | n | n | x | x | x | x | x
CC(C)NC(=O)C1(C)CN(S(C)(=O)=O)CC(=O)N1Cc1ccco1 (stereo not drawn) | x | x | n | x | n | x | x | x | x | x | x
O=C(Nc1ccc2c(c1)OCCO2)c1cccc(Cl)c1 | 85 | x | n | 77 | n | 87 | n | 86 | 97 | 85 | 86
Cc1cc2nc(N)sc2cc1C | 70 | n | n | 65 | n | n | 75 | 74 | 92 | 84 | 73
N#Cc1ccsc1NC(=O)CN(Cc1ccccc1)Cc1ccccc1 | n | n | n | n | n | n | x | x | x | x | x
CC(/C=C1\SC(=S)N(NS(=O)(=O)c2ccccc2)C1=O)=C\c1ccccc1 | n | n | n | 80 | n | 96 | 92 | 92 | n | n | n
Cc1ccc2nc(-c3cccnc3SCC(=O)N3c4ccccc4CC3C)[nH]c2c1 (stereo not drawn) | n | n | n | n | n | 55 | n | n | 70 | n | n
CSc1nsc(/C=C/Nc2ccc(Cl)cc2)c1C#N | n | n | n | n | n | 55 | n | n | n | n | n
Cc1ccc(/C=N/Nc2ccc(C(=O)O)cc2)s1 | n | n | n | 97 | n | 95 | 52 | 101 | 104 | 99 | 100
COc1cc(/C=N/NC(=O)c2cncc(Br)c2)cc([N+](=O)[O-])c1O | 72 | n | n | 66 | n | 83 | 84 | 80 | 96 | 84 | 61
Cc1cc(NS(=O)(=O)c2ccc(NC(=O)c3cnc4scc(C)n4c3=O)cc2)nc(C)n1 | n | n | n | n | n | n | x | x | x | x | x
COc1cc(C(CC(=O)Nc2ccc(Cl)cn2)N2Cc3ccccc3C2=O)cc(OC)c1OC (stereo not drawn) | n | x | n | n | n | n | x | x | x | x | x
O=C(c1ccc(Cn2c(=S)[nH]c3ccccc3c2=O)cc1)N1CCN(c2ccccn2)CC1 | n | n | n | n | n | n | x | x | x | x | x
c1ccc(-c2nc(-c3nccc4ccccc34)oc2-c2ccccc2)cc1 | 85 | n | n | 64 | n | 86 | n | n | 61 | 76 | 65
SMILES | SENP7 block | PPC-1+TRAIL kill | TRAIL sens C8 | SENP8 block-1 | SENP8 block-2 | SENP6 block | SENP8 confirm | SENP6 conf | SENP7 conf | Casp3 select | SENP luc ctr
COc1ccc2nc(Nc3ccc4c(c3)OCO4)sc2c1 | 58 | n | n | n | n | n | n | n | n | n | n
FC(F)(F)C1=NNC(c2ccc3ccccc3c2)=NN1 | x | x | n | x | n | x | x | x | x | x | x
CCOc1ccc(-c2cc(N3C(=O)Nc4ccccc4N3O)on2)cc1 | n | n | 56 | n | n | 54 | n | n | 79 | 77 | 67
Cc1ccc(C(O)c2ncc(-c3cccc4ccccc34)[nH]2)c(C)c1 (stereo not drawn) | x | x | n | x | n | x | x | x | x | x | x
Fc1ccc(-c2[nH]ncc2CN(CC2CCC2)CC2CCCO2)c(F)c1 (stereo not drawn) | n | n | n | n | n | n | x | x | x | x | x
O=c1cc(-c2ccccc2)[nH]n1-c1nc2ccccc2[nH]1 | n | n | n | n | n | 65 | n | 52 | 85 | 78 | n
CCNc1c(NS(=O)(=O)c2ccc(Cl)s2)c(=O)oc2ccccc12 | n | x | n | n | n | n | x | x | x | x | x
O=c1c(-c2ccc(F)cc2)coc2cc(O)ccc12 | n | n | n | 82 | n | 86 | 90 | 90 | 99 | 94 | 90
COc1ccccc1NC(=O)c1cc2ccc(O)cc2o/c1=N\O | 94.8 | n | n | 94.1 | n | 95.0 | n | 99.2 | 102.6 | 91.6 | 51.7
O=[N+]([O-])c1cccn2cc(-c3ccc(Br)cc3)nc12 | n | n | n | n | n | n | x | x | x | x | x
C=CCOC(=O)c1sc(NC(=O)c2ccco2)nc1C | 55.8 | n | 50.3 | n | n | n | n | n | n | n | n
CCN(CC)c1ccc(Nc2nc(-c3cccnc3)cs2)cc1 | n | x | n | 56.8 | n | 62.1 | 55.8 | 51.7 | 87.8 | n | n
Cc1occc1C(=O)Nc1cc(S(=O)(=O)N2CCOCC2)ccc1OC(C)C | n | x | n | n | n | n | x | x | x | x | x
CN(N=Nc1cccc([N+](=O)[O-])c1)c1ccccc1 | n | x | n | n | n | 50.8 | n | 50.1 | 73.3 | n | n
COc1cc2sc3cc(NCc4ccc5c(c4)OCO5)ccc3c(=O)c2cc1OC | 70.1 | x | n | n | n | n | n | n | n | n | n
O=C(Nc1cccc(Cl)c1)Nc1ccc2c(c1)OCO2 | 75 | n | n | 61 | n | 83 | n | 77 | 94 | 56 | n
Cc1[nH][nH]c(=O)c1C(c1ccc(-c2ccc(Cl)cc2Cl)o1)c1c(C)[nH][nH]c1=O | x | n | x | x | x | x | x | x | x | x | x
Cc1nn(C)cc1/C=C/C(=O)c1ccc(O)cc1 | n | n | n | n | n | 53 | n | n | n | n | n
